# PHOSPHO1 inh = inhibitors of human PHOSPHO1 phosphatase; inhibition, % at 13.3 µM; actives 1.1% (n = 290,000); Q8TCT1; AID 1565; recombinant PHOSPHO1, absorbance phosphatase assay; in the data active means inhibition above about 60%
# Target sequence (Q8TCT1 whole entry, looked up): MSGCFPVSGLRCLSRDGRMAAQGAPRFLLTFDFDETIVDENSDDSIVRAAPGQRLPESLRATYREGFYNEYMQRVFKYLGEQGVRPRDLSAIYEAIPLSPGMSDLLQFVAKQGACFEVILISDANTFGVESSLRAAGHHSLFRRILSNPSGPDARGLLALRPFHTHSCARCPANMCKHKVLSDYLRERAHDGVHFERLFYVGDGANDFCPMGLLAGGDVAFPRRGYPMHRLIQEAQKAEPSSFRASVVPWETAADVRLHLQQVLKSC
# PABP polyA inh = blocks human PABP binding to poly(A) RNA; P11940; fluorescence polarization; inhibition, % at 35 µM; actives 1% (n = 290,000); AID 2014;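 further: calls also rest on retests at 20 µM and on dose response follow-up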
# CRFR2-BP antag = blocks CRF-induced signaling of the CRF-BP/CRF-R2 complex; HEK293 CRF-R2/CRF-BP, CRF-induced calcium fluorescence; inhibition, % at 11.8 µM; actives 0.59% (n = 350,000);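 active means inhibition of the ligand-induced calcium signal above about 50% at the single tested concentration, limit read from the data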
# MLLE-PAM2 inh = blocks PAM2 peptide binding to the PABP1 MLLE domain. GST-MLLE / FITC-PAM2 fluorescence polarization. inhibition, % at 20 µM. AID 588489. actives 0.36% (n = 360,000). P11940; in the data active means inhibition above about 35%, passing the limit was not always enough;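 further: plate controls were DMSO wells with GST-MLLE for no effect and wells lacking GST-MLLE protein for full effect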
# eIF4H inh = inhibitors of RNA binding by human eIF4H | eIF4H fluorescence polarization binding assay | inhibition, % at 35 µM | actives 0.94% (n = 290,000) | AID 2012;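 further: calls also rest on retests at 20 µM and on dose response follow-up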
# Starred values were filed as active, the others as inactive; ? = inconclusive; . = no result given. Most compounds without a hit are left out; they make up all but 2.6% or so of the library. Unless noted, how the calls were made is not given here.
SMILES,PHOSPHO1 inh,PABP polyA inh,CRFR2-BP antag,MLLE-PAM2 inh,eIF4H inh
O=C(O)c1ccc2nc(-c3ccco3)c(-c3ccco3)nc2c1,14.6,90.3*,-15.1,50.4*,98.2*
COC(=O)c1ccc(NC(=O)c2nc(S(=O)(=O)Cc3cccc(C)c3)ncc2Cl)cc1,8.9,7.6,52.5*,22.9,-1.5
COc1cccc(CNc2ccc(N3CCCCC3)cc2)c1OC,-3.4,-3.2,3.3,25.5,1.1
Fc1ccc2[nH]c3c(c2c1)CN(C(=S)NCc1ccccc1)CC3,24.4,3.3,-5.3,-131.4,3.5
Cc1cccc(OCC(=O)N/N=C/C=C/c2ccco2)c1,-12.3,1.4,-2.5,-15.3,81.3*
Cc1noc(C)c1COC(=O)Cc1ccc(Cl)c(Cl)c1,-4.2,-4.5,62.5*,-2.5,12.1
O=Nc1c(O)n(Cc2cccc(Cl)c2)c2ccccc12,33.0,-1.0,-21.6,-10.7,10.4
N#CC1C(=N)Cc2ccccc2-c2ccccc21 (stereo not drawn),.,.,-11.2,-1.3,.
O=C(O)CC(SCC(=O)Nc1ccc(S(=O)(=O)N2CCCC2)cc1)C(=O)O (stereo not drawn),8.2,-10.9,-14.5,40.0*,-9.5
COc1ccc(-n2cnnc2SCC(=O)N2CCN(c3ccccc3)CC2)cc1,92.7*,6.1,12.2,-0.8,8.8
CCc1ccc(-c2cc(C)no2)cc1S(=O)(=O)Nc1cc(C)on1,18.5,4.4,12.8,1.9,-9.0
O=C(COc1ccc(Cl)cc1Cl)N1CCNC1=O,.,.,20.7,7.5,.
Cc1ccc(S(=O)(=O)Nc2nc3ccccc3nc2Nc2cccc(S(=O)(=O)N3CCCC3)c2)cc1,-22.4,?,25.8,44.9*,?
O=C(NC(=S)N1CCN(c2ccc(F)cc2)CC1)c1cccs1,-98.8,1.1,50.5*,-9.2,0.7
C=CCNC(=S)NNC(=O)c1cccn(Cc2cccc(Cl)c2)c1=O,79.0*,-4.8,-7.5,-34.3,-8.1
COc1ccc(C2=NNC(c3ccco3)=Nc3ccc(F)cc32)cc1,32.3,1.7,53.7*,-16.5,-3.5
COc1cc(/C=C(\C#N)C(=O)Nc2ccc3c(c2)OCCO3)ccc1O,-5.6,-17.6,72.5*,-97.8,-6.7
CCN(C(=O)COC(=O)c1ccc(=O)n(Cc2ccccc2)n1)C1CCS(=O)(=O)C1 (stereo not drawn),.,.,-5.4,17.3,.
C=C(C)C(=O)Nc1cccc(C2=NOC3(C2)C[C@@H](C(N)=O)N(C(=O)[C@H]2CCC(=O)N2)C3)c1 (stereo partly drawn),44.1,39.3,-7.3,-3.2,102.9*
CN(C)c1cccc(NC2=CC(=[N+]3CCOCC3)CC(C)(C)C2)c1,91.3*,57.9*,12.4,-93.7,10.4
c1ccc(-c2nn3c(Cn4nnc5ccccc54)nnc3s2)cc1,69.2*,0.4,10.0,26.3,10.7
O=C(Nc1nnc(S(=O)(=O)N2CCCCC2)s1)c1ccc(Cl)cc1,22.8,-2.5,70.8*,-26.1,-2.1
COc1ccc(C(=O)NCCCNC(=O)c2cccnc2)cc1Br,16.2,-3.7,-1.1,-0.6,-6.2
CC(C)(C)c1ccc(S(=O)(=O)N2CCN(C3CCCC3)CC2)cc1,43.3,2.8,8.9,4.0,-5.4
CC1(C(=O)Nc2cnc3ccccc3c2)CCN1Cc1ccccc1OC(F)F (stereo not drawn),.,.,.,9.6,.
SMILES,PHOSPHO1 inh,PABP polyA inh,CRFR2-BP antag,MLLE-PAM2 inh,eIF4H inh
O=C(NC(Cc1ccccc1)C(=O)O)/C(=C\c1ccccc1F)NC(=O)c1ccccc1 (stereo not drawn),30.4,0.4,-29.5,2.8,-9.2
c1ccc2c(c1)nnn2Cc1nnc2sc(-c3ccc4c(c3)OCCO4)nn12,48.2,-4.9,1.2,41.1*,-5.0
Cc1oc(/N=C/c2ccc(O)cc2O)c(C#N)c1C,3.3,-7.1,-10.3,32.1,?
CSc1ccccc1OCc1cc(C(=O)NCc2csc(C(C)C)n2)no1,39.9,10.6,104.8*,-0.4,0.8
Cc1nnc(NC(=O)c2ccc(S(=O)(=O)N3CCCCCC3)cc2)o1,63.3*,1.5,-22.8,0.3,3.8
Nc1ccc2c(c1)[nH]c(=O)c1cc(N)ccc12,.,.,-20.1,-1.9,.
Cc1cc(C(=O)Nc2ccc(S(=O)(=O)N3CCCC3)cc2)no1,61.5*,-1.6,2.6,4.0,-6.3
CCCN1CCN(S(=O)(=O)c2ccc3c(c2)CCC(=O)N3)CC1,.,.,-0.6,2.0,.
Nn1c(COc2cccc(Br)c2)nnc1SCC(=O)N1CCc2ccccc2C1,81.5*,7.3,6.1,-85.9,-7.6
CC1(C)CC(=O)C2=C(C1)NC(SCC(N)=O)=C(C#N)C21CCCCC1,50.0,13.8,5.1,36.5*,2.5
O=c1[nH]c(C(Cl)Cl)nc2sc3c(c12)CCN(Cc1ccccc1)C3,-17.0,12.3*,4.9,10.9,78.1*
CCN(CC)CCCN1C(=O)C(O)=C(C(=O)c2ccco2)C1c1ccc(C)o1 (stereo not drawn),.,.,5.5,15.7,.
COc1cc(NS(=O)(=O)c2ccc(NC(=S)NC(=O)/C=C/c3ccc(OC)c(OC)c3)cc2)ncn1,-8.8,-6.0,-20.2,33.5,33.0
Cc1cc2cc(CNC(=O)c3cccs3)ccc2n1C,3.8,18.0,9.8,45.2*,8.2
O=C(NC(=S)Nc1ccc(S(=O)(=O)N2CCCCCC2)cc1)c1cccs1,-13.2,1.8,-18.3,28.4,-2.5
O=[N+]([O-])c1cccc(S(=O)(=O)Nc2nc3ccccc3nc2Nc2cccc(S(=O)(=O)N3CCCCC3)c2)c1,-1.8,0.6,89.8*,4.4,16.8
O=c1c2cc(F)ccc2sn1-c1ccc(F)cc1,.,.,11.6,42.6*,.
CCOC(=O)CN1C(=O)S/C(=C\c2ccc(-c3cccc(C(=O)O)c3C)o2)C1=O,.,.,-9.5,-12.4,.
CSCC(C)N1CCC(n2nccc2NC(=O)CCOc2ccccc2)CC1 (stereo not drawn),51.0,17.1*,-0.8,13.1,77.4
COc1ccc(Oc2ncnc3sccc23)cc1,-15.1,-7.3,3.9,-9.3,-12.2
CCOc1cccc(C2C(C(=O)c3ccc(C)o3)=C(O)C(=O)N2c2nccs2)c1 (stereo not drawn),71.1*,?,-33.6,131.5,?
O=C1C2CC=C(Cl)CC2C(=O)N1CN(Cc1ccco1)CN1C(=O)C2CC=C(Cl)CC2C1=O (stereo not drawn),0.6,54.0*,-10.9,-7.4,65.8*
NC(=O)C(CCc1nc2ccccc2[nH]1)NS(=O)(=O)c1ccccc1 (stereo not drawn),.,.,-17.9,-0.5,.
Cc1ccc(Sc2ccc(CN3CCCC3)cc2[N+](=O)[O-])cc1,15.2,5.9,-26.3,11.6,10.8
CCc1ccc(NC(=O)Nc2cccs2)cc1,73.7*,17.1,-3.0,5.8,9.6
CC(C)CNC(=O)COC(=O)c1c2c(nc3ccccc13)/C(=C\c1cccs1)CC2,.,.,-19.8,-5.8,.
COc1ccccc1CNC(=O)Nc1nnc([C@H]2C[C@H](O)[C@@H](CO)O2)s1,.,.,.,8.6,.
COCCNC(=O)C1CCCN(C(=O)c2ccnc(Cl)c2)CC1 (stereo not drawn),.,.,.,-19.3,.

# Compound activity deposited in PubChem BioAssay by Sanford-Burnham Center for Chemical Genomics.
